Source: PubChem (several laboratories)
CYP2C19 activ: human CYP2C19 activators, primary screen, biochemical, luminescence; Cytochrome P450 2C19 (Homo sapiens), P33261; recombinant CYP2C19, luciferin-H EGE luminescence; stronger effect = higher value; 0 = fully inhibited enzyme, 1 = untreated enzyme; activation factor at 5 µM; 96,000 tested, under 10 active;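 active = activation factor of at least 2 at 5 µM in the primary screen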
Target sequence (P33261 whole entry, looked up): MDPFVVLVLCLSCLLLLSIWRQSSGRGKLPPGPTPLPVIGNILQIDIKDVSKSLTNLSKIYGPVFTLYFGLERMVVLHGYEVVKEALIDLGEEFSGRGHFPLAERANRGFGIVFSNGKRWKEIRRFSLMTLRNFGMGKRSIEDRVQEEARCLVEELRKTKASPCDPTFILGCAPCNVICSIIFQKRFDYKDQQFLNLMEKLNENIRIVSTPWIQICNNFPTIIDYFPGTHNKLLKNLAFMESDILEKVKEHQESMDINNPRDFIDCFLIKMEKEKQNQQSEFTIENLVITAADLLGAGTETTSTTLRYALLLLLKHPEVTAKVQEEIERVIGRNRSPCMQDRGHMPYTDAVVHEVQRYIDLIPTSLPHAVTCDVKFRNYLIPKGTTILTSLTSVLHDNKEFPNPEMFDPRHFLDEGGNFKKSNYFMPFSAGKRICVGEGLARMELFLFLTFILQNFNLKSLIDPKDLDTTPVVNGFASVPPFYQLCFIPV
CYP2C9 act: human CYP2C9 activators, primary screen, biochemical, luminescence; Cytochrome P450 2C9 (Homo sapiens), P11712; recombinant CYP2C9, luciferin-H conversion; stronger effect = higher value; factor 1 = untreated enzyme, 0 = blocked; activation factor at 5 µM; 1.4% of 96,000 active;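 active = activation factor of 2 or more for CYP2C9 at a 5 µM dose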
CYP2C9 inhib: blockers of cytochrome P450 2C9 activity – biochemical, luminescence, ADME assay, primary screen | P11712 | CYP2C9 Supersomes, luciferin-H conversion | inhibition, % at 5 µM | 20% of 96,000 active;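 active = blocking of liver enzyme CYP2C9 beyond about 50% at 5 µM, limit read from the data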
CYP2C19 inhib: blockers of cytochrome P450 2C19 activity – biochemical, luminescence, ADME assay, primary screen. inhibition, % at 5 µM. P33261. 21% of 96,000 active. CYP2C19 Supersomes, luciferin-H EGE luminescence, 30 min;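 active = CYP2C19 inhibition above a set limit at 5 µM in the primary screen, cut at about 50% in these data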
E-sel TNF inh: E-selectin induction blockers in HUVEC – imaging, immunofluorescence, high content, primary screen | inhibition, % at 2 µM | 0.71% of 120,000 active | AID 1246, 2008 | HUVEC TNFa-induced E-selectin immunofluorescence;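 active = inhibition above the batch mean plus 3 SD, and confirmed as a hit on visual image review, cut at about 43% in these data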
F-actin modifier: modifiers of F-actin cytoskeleton organization, primary screen, imaging, HUVEC, phalloidin staining, high-content imaging | 0.18% of 91,000 active | HUVEC TNFa F-actin phalloidin imaging | inhibition, % at 2 µM;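 active = inhibition above the batch mean plus 3 SD and confirmed as a hit by visual image inspection, cut at about 30% in these data, passing the limit was not always enough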
Large screens that a line does not name were inactive. Sampled rows, rich in hits. Any-hit rate of the full collection: about 22%.

COC(=O)c1ccc(CSc2nnc(SCc3ccc(C(=O)OC)o3)s2)o1	CYP2C9 inhib 59
O=C(O)CCC1COc2ccccc2O1 (stereo not drawn)	none
Cc1csc(SCC(=O)Nc2cc(S(=O)(=O)N3CCCC3)ccc2Cl)n1	CYP2C9 inhib 54
CCNc1nc(N)nc(Oc2ccc(OCc3ccccc3)nn2)n1	CYP2C19 inhib 76
CCCc1nc2c(o1)CC(CC(C)SCC)CC2=O (stereo not drawn)	CYP2C19 inhib 51 (no result: F-actin modifier)
COCC(=O)Nc1cc(C(=O)Nc2ccccc2C)ccc1Cl	none
c1ccc(N2CCN(c3cnc4ccccc4n3)CC2)cc1	CYP2C19 inhib 51.2
CCOC(=O)N1CCC(NC(=O)c2cc3c(-c4ccc(Cl)cc4)nn(C)c3s2)CC1	none (no result: CYP2C19 activ, CYP2C9 act, CYP2C9 inhib, CYP2C19 inhib, E-sel TNF inh)
CC(=O)N1c2c(cc(Br)cc2S(=O)(=O)NCC2COc3ccccc3O2)CC1C (stereo not drawn)	CYP2C19 inhib 65
COc1ccc(C(=O)CSc2nnc(NC(=O)C3CC(=O)N(c4ccccc4C)C3)s2)cc1 (stereo not drawn)	none (no result: CYP2C19 activ, CYP2C9 act, CYP2C9 inhib, CYP2C19 inhib, F-actin modifier)
CC(=O)Nc1cccc(NS(=O)(=O)Cc2ccc(Cl)cc2)c1	CYP2C19 inhib 96
COC(=O)c1ccc(C)c(NC(=O)c2c(-c3ccccc3)noc2C)c1	CYP2C19 inhib 69 (no result: E-sel TNF inh)
Nc1nnc(SCCOc2cccc(Br)c2)s1	CYP2C19 inhib 92
COc1ccc(N2CCN(Cc3cc4c(cc3O)CCC4)CC2)cc1	CYP2C9 inhib 92.5
Cc1c(C)c(C)c(/C=[N+](/C)[O-])c(C)c1C	none (no result: CYP2C19 activ, CYP2C9 act, CYP2C9 inhib, CYP2C19 inhib, F-actin modifier)
COc1ccccc1-c1nc(SCc2ccccn2)n[nH]1	none (no result: E-sel TNF inh, F-actin modifier)
O=C(NCc1ccc2c(c1)OCO2)C1CC(c2ccccc2O)=NO1 (stereo not drawn)	none
O=C(c1cccc(F)c1)N1CCC(N2CCOCC2)CC1	CYP2C19 inhib 56.1
CCOC(=O)C1CCN(C(=O)c2cnn3c(C)cc(C)nc23)CC1	none
Cc1sc(=NC(=O)c2ccco2)n(C)c1-c1ccc(Cl)cc1	none
COc1ccc(NC(=O)c2ccccc2NC(=O)CSc2ccccc2)cc1	none (no result: CYP2C19 activ, CYP2C9 act, CYP2C9 inhib, CYP2C19 inhib, F-actin modifier)
Cc1cc(=O)n2[nH]c(-c3ccc(C(C)(C)C)cc3)cc2n1	none
CCOC(=O)c1ccc(NC(=O)CN(Cc2ccc(Cl)cc2)S(C)(=O)=O)cc1	CYP2C9 inhib 83, CYP2C19 inhib 94 (no result: F-actin modifier)
CN(C(=O)c1ccccc1)c1nc2ccccc2s1	none (no result: E-sel TNF inh)
COc1ccc(/C=N/NC(=O)c2cccc(Br)c2)cc1Cn1cc(Cl)cn1	none
COc1ccccc1N1CCN(C2=NS(=O)(=O)c3ccccc32)CC1	none
COc1nc(-c2ccccc2)ccc1-c1noc(-c2cccnc2)n1	none (no result: E-sel TNF inh)
COc1ccc(C(=O)N2CCC(C(=O)Nc3ccccc3OC)CC2)cc1	none (no result: E-sel TNF inh)
O=C(CN1C(=O)c2cccc3cccc1c23)NCc1ccc2c(c1)OCO2	CYP2C9 act 4, CYP2C19 inhib 68
CCC1Sc2ccccc2N(CC(=O)NCCC2=CCCCC2)C1=O (stereo not drawn)	none
CN(CC(=O)N1CCCc2c1c(=O)oc1ccc(O)cc21)Cc1ccccc1	CYP2C9 inhib 66.7, CYP2C19 inhib 96.1
Cc1ccc2cccc(NC(=O)C(F)(F)F)c2n1	none
CCC1CCCCN1c1nc(-c2ccncc2)nc2ccccc12 (stereo not drawn)	CYP2C9 inhib 100, CYP2C19 inhib 99
CC(C)C(=O)NC(Nc1ccccc1F)C(Cl)(Cl)Cl (stereo not drawn)	CYP2C9 inhib 59, CYP2C19 inhib 54
Cc1ccccc1OCCn1c(=O)sc2ccccc21	none (no result: CYP2C19 activ, CYP2C9 act, CYP2C9 inhib, CYP2C19 inhib)
COc1ccc(NC(=O)CN2CCN(CC(=O)Nc3ccccc3Cl)CC2)cc1Cl	CYP2C9 inhib 57, CYP2C19 inhib 91 (no result: E-sel TNF inh)
CCOC(=O)c1c(N)sc(C(O)(C(F)(F)F)C(F)(F)F)c1-c1ccccc1	CYP2C9 inhib 99, CYP2C19 inhib 90 (no result: E-sel TNF inh)
CC(=O)N(C(C)=O)c1c(C#N)c(C)n(-c2ccccc2)c1C(=O)c1ccccc1	CYP2C19 inhib 71.1
Cc1ccc(S(=O)(=O)NCCN=C(CN2CCOCC2)NS(=O)(=O)c2ccc(C)cc2)cc1	CYP2C9 inhib 76 (no result: E-sel TNF inh)
CN(Cc1ccccc1)C(=O)CC(c1ccccc1)c1cc(Cl)ccc1O (stereo not drawn)	CYP2C9 inhib 76
Cc1nc2ccc(NC(=O)C3CCN(S(=O)(=O)c4cccs4)CC3)cc2s1	E-sel TNF inh 72
N#Cc1c(N)nc(SC2CCCCC2=O)c(C#N)c1-c1ccco1 (stereo not drawn)	none (no result: CYP2C19 activ, CYP2C9 act, CYP2C9 inhib, CYP2C19 inhib, E-sel TNF inh)
CC(NC(=O)OCc1ccccc1)C(=O)OCN1C(=O)c2ccccc2C1=O (stereo not drawn)	none
O=C(CN1C(=O)CCC1=O)Nc1nc(-c2ccc(Cl)s2)cs1	none (no result: CYP2C19 activ, CYP2C9 act, CYP2C9 inhib, CYP2C19 inhib, F-actin modifier)
O=C(NCc1nnc2n1CCCCC2)c1ccc(Cl)cc1Cl	none
Cc1ccc(NC(=O)C2CCN(S(=O)(=O)c3cnc[nH]3)CC2)cc1C	none (no result: CYP2C19 activ, CYP2C9 act, CYP2C9 inhib, CYP2C19 inhib, F-actin modifier)
O=C(CSc1nnc(-c2ccco2)n1-c1ccccc1)N1CCc2ccccc21	none (no result: CYP2C19 activ, CYP2C9 act, CYP2C9 inhib, CYP2C19 inhib)
COc1ccc(NC(=O)CN2CCN(CC(=O)Nc3cc(OC)cc(OC)c3)CC2)cc1	CYP2C9 inhib 61, CYP2C19 inhib 56 (no result: E-sel TNF inh, F-actin modifier)
c1ccc(-c2nnc3sc(-c4ccncc4)nn23)cc1	none
COc1ccc(-c2cc(N)n(S(=O)(=O)c3ccc(F)cc3)n2)cc1OC	CYP2C9 inhib 95, CYP2C19 inhib 70
CC1(C)Cc2c(C#N)c(NCc3ccco3)nc(-c3ccco3)c2CO1	none (no result: F-actin modifier)
Cc1ccc(SCc2nc3ccccc3[nH]2)cc1	CYP2C19 inhib 89
COc1cc(C(=S)N2CCOCC2)cc(OC)c1OS(=O)(=O)c1ccc(NC(C)=O)cc1	CYP2C19 inhib 58
CC(C)C(c1nnnn1C1CCCCC1)N1CCN(c2ncccn2)CC1 (stereo not drawn)	CYP2C9 inhib 60
CS(=O)(=O)N(CCc1ccccc1)CC(=O)NCC1CCCO1 (stereo not drawn)	CYP2C19 inhib 56
